tim10-1 inh = tim10-1 yeast growth inhibition; S. cerevisiae tim10-1 ts strain growth, BacTiter-Glo, 24 h; inhibition, % at 20 µM; actives 2.2% (n = 330,000); AID 463190;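 active = inhibition of at least 40%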;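 note: mutant grown at 25 °C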
tim23-1 inh = tim23-1 yeast growth inhibition | AID 463212 | S. cerevisiae tim23-1 growth, BacTiter-Glo luminescence, 24 h | inhibition, % at 20 µM | actives 1.3% (n = 330,000);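 active = growth inhibition of the mutant yeast at or above 50%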;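 note: temperature-sensitive mutant grown at 25 °C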
SKKanGAS inh = inhibitors of SKKanGAS S. pyogenes growth in kanamycin (SK-promoter or general growth effect); inhibition, % at 7.5 µM; actives 1.3% (n = 300,000); BacTiter-Glo, 6 h;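 active = mean replicate score, as percent of positive control median, at least 50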;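 note: strain carries kanamycin resistance gene driven by streptokinase promoter and grows in 40 µg/ml kanamycin; loss of luminescence reflects streptokinase promoter inhibition or plain growth inhibition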
NALP1 inh = NALP1 inhibition. S. cerevisiae NALP1/ASC/caspase-1 growth, X-gal OD620, 72 h. inhibition, % at 10 µM. actives 0.61% (n = 280,000); in the data active = inhibition mostly above about 24%, no sharp cut-off; inactive = mostly below about 32%
NALP3 yeast inh = blocks the NALP3 inflammasome reconstituted in yeast; actives 0.39% (n = 330,000); inhibition, % at 10 µM; Yeast reconstituted NLRP3/ASC/caspase-1, beta-gal luminescence, 24 h;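 active = inhibition of 50% or more; inactive = inhibition below 50%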
TIM10 inh = TIM10 yeast growth inhibition | inhibition, % at 10 µM | actives 1.4% (n = 330,000) | S. cerevisiae TIM10 strain growth, BacTiter-Glo luminescence, 24 h;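 active = inhibition of 40% or more at the single tested concentration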;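 note: wild-type TIM10 isogenic control strain grown at permissive 25 °C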
tim23-1 conf = tim23-1 yeast growth inhibition, confirmed; shares compounds with tim23-1 inh; inhibition, % at 20 µM; S. cerevisiae tim23-1 growth, BacTiter-Glo luminescence, 24 h; AID 463218; actives 83% (n = 4,400);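 active = inhibition above about 39% in either of two replicate wells at 20 µM, limit read from the data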;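 note: temperature-sensitive tim23-1 mutant grown at 25 °C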
A number is an active result; n = inactive; x = no result given. Only some compounds are listed: those with a hit (about 4.9% of all), similar ones and a draw of the others.

SMILES	tim10-1 inh	tim23-1 inh	SKKanGAS inh	NALP1 inh	NALP3 yeast inh	TIM10 inh	tim23-1 conf
COc1ccc(Nc2cc(NCCCO)c([N+](=O)[O-])c3nonc23)cc1	n	n	n	n	n	n	x
Cc1nc2scc(C)n2c(=O)c1S(=O)(=O)Nc1ccc(N2CCOCC2)cc1	n	71	n	n	n	n	47
CCOc1ccc(Nc2cc(C)c3ccccc3n2)cc1	n	n	n	n	n	n	x
CC(=O)OCC(=O)[C@@]1(O)[C@H](C)C[C@H]2[C@@H]3CCC4=CC(=O)C=C[C@]4(C)[C@@]3(F)[C@@H](O)C[C@@]21C	n	n	n	n	n	n	x
CCN(CC)S(=O)(=O)c1csc(C(=O)NC2CCCCC2)c1	n	96	n	n	n	n	n
CC(Nc1cc(=O)n(C)c(=O)n1C)c1ccccc1 (configuration not stated)	n	51.6	n	n	n	n	n
C=CCCC(=O)NC1CCCc2c1cnn2-c1ccccc1F (configuration not stated)	n	n	n	n	n	n	x
COc1ccc(S(=O)(=O)Nc2nc3ccccc3nc2Nc2cccc(C(=O)O)c2)cc1	n	n	n	n	n	n	x
COc1ccc2[nH]c(=O)c(CN(CC3CCCO3)C(=S)Nc3ccccc3)cc2c1 (configuration not stated)	n	n	n	n	n	n	x
COc1ccc(/C=C(\C#N)C(=O)NC(C)c2ccccc2)cc1O (configuration not stated)	n	56	n	n	n	n	44
CCC(=O)c1ccc(OCC(=O)OCC(=O)NC2CCCCCCC2)cc1	n	n	n	n	n	n	x
CCc1ccc(-c2cnc3nc[nH]c(=O)c3n2)cc1	n	n	n	x	n	n	x
COc1ccc(/C=N/NC(=O)NC23CC4CC(CC(C4)C2)C3)c(OC)c1	n	55	n	n	n	n	45
O=C(CCS(=O)(=O)Cc1ccccc1)Nc1ncc([N+](=O)[O-])s1	n	n	n	n	n	n	x
Cc1ccc(S(=O)(=O)N2C[C@@H]3[C@H]4CC[C@H](C4)[C@@H]3[C@@H](C)[C@H]2c2ccco2)cc1	n	50.4	x	x	x	n	n
Oc1c(Cl)cc(CN2CCOCC2)c2cccnc12	n	50.5	x	x	n	n	n
O=C(NC(=S)Nc1ccccn1)c1ccccc1	n	50.2	n	n	n	n	n
Cc1ccc(Nc2nc(-c3sc(N)nc3C)cs2)cc1	n	65.4	n	n	n	n	62.6
COc1ccc(NC(=O)CN(C)C(=O)c2ccc(S(=O)(=O)Nc3ccccc3F)cc2)cc1	n	n	n	x	n	n	x
Cc1ccc(NC(=O)CN(C)S(=O)(=O)c2cccc3cccnc23)cc1C	n	n	n	n	n	n	x
N#Cc1c(-c2ccccc2)cc(-c2ccc(O)cc2)nc1N	n	54.2	n	n	n	n	56.8
c1ccc(-c2sc3ccccc3c2-c2ccc(OCCN3CCCC3)cc2)cc1	n	60.8	x	x	n	n	42.4
O=C(Nc1ccccc1)c1ccc(Nc2c([N+](=O)[O-])cc([N+](=O)[O-])c3ccccc23)cc1	n	n	n	n	n	n	x
O=C(Nc1ccc(-c2nc3ccccc3[nH]2)cc1)C1CCCO1 (configuration not stated)	n	53	n	n	n	n	41
O=C(Nc1ccccc1-c1ccccc1)NC1CC2CCCC(C1)N2Cc1ccc(F)cc1 (configuration not stated)	n	56.0	n	n	n	n	n
SMILES	tim10-1 inh	tim23-1 inh	SKKanGAS inh	NALP1 inh	NALP3 yeast inh	TIM10 inh	tim23-1 conf
COCCOC(=O)c1sc2nc[nH]c(=O)c2c1C	n	n	n	n	n	n	x
COc1ccc2[nH]c(=O)c(CN(Cc3nnnn3Cc3ccco3)C3CCCCC3)cc2c1	n	n	n	n	n	n	x
Cc1ccc(S(=O)(=O)CCc2nnc(NC(=O)c3cnccn3)s2)cc1	n	n	n	n	n	n	x
O=C(NNC(=O)c1ccc([N+](=O)[O-])o1)c1ccccc1	n	n	n	n	n	n	x
COC(C)(C)[C@@H](O)COc1c2ccoc2cc2oc(=O)ccc12	n	n	x	x	n	n	x
Oc1ccc(Br)cc1-c1cc(-c2ccc(Cl)cc2)n[nH]1	n	n	n	n	n	n	x
CN(c1cccc(NS(=O)(=O)c2ccccc2)c1)S(C)(=O)=O	n	n	n	n	n	n	x
Cc1cccc(N2C(=O)CN(Cc3ccccc3)C2=S)c1	n	n	n	n	n	n	x
Nc1ccc2nc(-c3ccccc3)[nH]c2c1	n	n	n	n	n	n	x
CCC(C)(C)C1CCc2[nH]nc(C(=O)NCc3ccc(OC)cc3)c2C1 (configuration not stated)	n	n	x	x	n	n	x
O=[N+]([O-])c1ccc2c(c1N1CCCCC1)=NC1(CCCCC1)[N+]=2[O-]	n	54	n	n	n	n	42
Cn1cncc1C#Cc1c(C=O)n(C)c2ccccc12	n	67	x	x	n	n	62
COc1ccc(NC(=O)/C=C/c2cccc(Br)c2)cn1	n	87	n	n	n	n	n
CCOC(=O)Nc1ccc2c(c1)Nc1ccccc1S2	n	62	n	n	n	n	52
Cc1ccc(-n2c(SCC(=O)Nc3ccc(Cl)cc3)nc(O)cc2=O)cc1	n	n	n	n	n	n	x
Oc1ccccc1-c1cc(-c2ccc3c(c2)OCCO3)n[nH]1	n	65.8	n	n	n	n	n
COc1cc(/C=C/C(=O)O)ccc1OS(=O)(=O)c1cc(C)ccc1C	n	n	n	n	n	n	x
COC(=O)c1sccc1NC(=O)Nc1ccc(C)c(C)c1	n	60	x	n	n	n	49
O=C(COc1ccc2ccccc2c1Br)Nc1cccnc1	n	51.7	n	n	n	n	n
S=C(NCCCN1CCOCC1)N1CCN(c2nc(-c3ccc(Cl)cc3)cs2)CC1	n	n	n	n	n	n	x
Nc1ccc(N=Nc2ccccc2)c2cccnc12	n	58.6	n	n	n	n	50.5
CCOC(=O)CS(=O)(=O)c1nc(-c2ccc(F)cc2)cc(C(F)(F)F)n1	n	69.4	n	n	n	n	n
CC(=C/c1ccccc1)/C=N/N1CCN(Cc2ccc(C)cc2)CC1	n	n	n	n	n	n	x
COCCCn1c(C(=O)N2CC(C)OC(C)C2)cc2c(=O)n3ccccc3nc21 (configuration not stated)	n	n	n	n	n	n	x

Source: PubChem (several laboratories)
